In the supplement of paper PMC3334620:
In all, about 33,000 sequences were measured (“E-score (-0.5 to 0.5)”: median about -0.021, highest 2% from about 0.32 on). The list comes from a sample in which the highest values are over-represented; it also holds similar and randomly drawn sequences.

Each sequence was assayed against T1, Zap1 (UniProt P47043) (assay: PBM E-score (8-mer binding enrichment) (E-score (-0.5 to 0.5)); higher = stronger / more preferred TF binding). Conditions: protein concentration: 200 nM; construct: GST-full length.
T1 sequence: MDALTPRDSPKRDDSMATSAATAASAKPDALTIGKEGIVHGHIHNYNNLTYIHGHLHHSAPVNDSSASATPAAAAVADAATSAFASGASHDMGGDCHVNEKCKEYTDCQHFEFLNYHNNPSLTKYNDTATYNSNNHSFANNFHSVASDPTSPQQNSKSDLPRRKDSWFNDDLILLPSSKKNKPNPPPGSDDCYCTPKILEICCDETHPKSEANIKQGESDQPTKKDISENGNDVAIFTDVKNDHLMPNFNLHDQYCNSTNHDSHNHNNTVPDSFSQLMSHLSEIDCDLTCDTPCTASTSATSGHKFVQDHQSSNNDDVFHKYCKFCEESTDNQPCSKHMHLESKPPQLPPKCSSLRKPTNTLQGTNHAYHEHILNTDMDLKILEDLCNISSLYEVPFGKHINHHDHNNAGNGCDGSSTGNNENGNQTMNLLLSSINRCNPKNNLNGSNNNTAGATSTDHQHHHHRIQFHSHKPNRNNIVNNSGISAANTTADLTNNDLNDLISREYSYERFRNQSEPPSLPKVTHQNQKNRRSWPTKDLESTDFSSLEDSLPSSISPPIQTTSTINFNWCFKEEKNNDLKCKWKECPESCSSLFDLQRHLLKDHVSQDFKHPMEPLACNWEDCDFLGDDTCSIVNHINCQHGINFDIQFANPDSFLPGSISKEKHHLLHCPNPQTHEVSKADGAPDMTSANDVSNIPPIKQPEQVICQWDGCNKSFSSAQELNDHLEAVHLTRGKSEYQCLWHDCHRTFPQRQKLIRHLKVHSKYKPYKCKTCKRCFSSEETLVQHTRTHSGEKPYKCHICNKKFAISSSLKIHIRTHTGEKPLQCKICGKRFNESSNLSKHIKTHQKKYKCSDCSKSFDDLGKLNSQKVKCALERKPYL
Description: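 Universal 'all 10-mer' protein binding microarrays (Agilent AMADID 015681) probed with GST-tagged S. cerevisiae TFs (full-length or DBD) made by in vitro transcription/translation (PURExpress), about 100-200 nM. Bound TF was detected with fluorescent anti-GST. Each ungapped 8-mer (which stands for itself and its reverse complement) is scored by the PBM enrichment score (E-score), a modified Wilcoxon-Mann-Whitney statistic from -0.5 to +0.5, computed with the Universal PBM Analysis Suite. Scale: above 0.35 generally sequence-specific binding.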

Row | Sequence | PBM E-score
1 | ACAGATCT | -0.0411
2 | ATCTGGAA | -0.00838
3 | GCGTAACA | -0.135
4 | ACACTTCT | -0.0698
5 | CGGTAGTA | 0.107
6 | AACTGGCG | -0.0757
7 | ACAGGTTA | 0.398
8 | CCTCCCAG | -0.291
9 | AAGCGGGC | -0.335
10 | CATGCGAC | 0.014
11 | AACCCTGC | 0.385
12 | TAGGGTGA | 0.299
13 | CTGAAGCC | -0.31
14 | AAGGGAAC | 0.0495
15 | GAATAACC | 0.438
16 | GGGTCAGA | 0.0808
17 | GGAGGGAA | -0.213
18 | CCCCCGAA | -0.164
19 | GAAACCAC | 0.116
20 | GAAGGGAA | -0.194
21 | ACGTAAGG | -0.112
22 | ACCCTCTA | 0.355

Row | Sequence | PBM E-score
23 | CCCCGGTA | 0.153
24 | ACCCGGTA | 0.329
25 | AAAAACTT | 0.0552
26 | TATAACAA | 0.291
27 | AGAACCCG | 0.223
28 | ATAACATA | 0.146
29 | ACCTTTGG | 0.236
30 | ACCCCTGA | 0.28
31 | ACCTAACC | 0.269
32 | ACGGTACC | 0.399
33 | GGAAGGCA | -0.191
34 | CGCCAGCG | -0.255
35 | CAAGCTCA | -0.197
36 | TACCCCAA | 0.363
37 | GCGGTTGA | 0.149
38 | CAGGGTCA | 0.417
39 | GTTATTTA | 0.325
40 | GGGGGTCA | -0.132
41 | GCCACAAA | 0.221
42 | CGCTTTAG | -0.136
43 | ACGGTTCT | 0.0709
44 | CCCTAGGG | 0.41

Row | Sequence | PBM E-score
45 | AAGTGCTA | -0.303
46 | GATCGTAC | -0.069
47 | AATTCACC | 0.0819
48 | AGGGAGAG | -0.0798
49 | ACTAAATG | -0.036
50 | CCGCGCGC | 0.0679
51 | CCCCTGCG | -0.17
52 | GAAGGTTA | 0.437
53 | CGTCCTCA | -0.162
54 | AGGGTTCA | 0.146
55 | ACGTTAAG | -0.0481
56 | ACCCTTAA | 0.443
57 | AACGTTGC | -0.161
58 | AGGGTCGC | 0.364
59 | GTCCTTAA | 0.268
60 | GGTTAGGA | 0.296
61 | GCCCTTCA | 0.0388
62 | GAGTGTCA | 0.035
63 | AAACTTCA | 0.00932
64 | AACCAGGT | 0.201
65 | AACCATAC | 0.159
66 | GGGTACAC | 0.141

Row | Sequence | PBM E-score
67 | AGCGACGC | -0.162
68 | CTCGAAGA | 0.0261
69 | CATGACCG | 0.177
70 | ACGATCGT | 0.0702
71 | AATGGGCG | -0.204
72 | ACCCGAAA | 0.328
73 | GGTTTACA | 0.17
74 | ATTGGGAG | -0.0694
75 | AGGCTGTC | -0.202
76 | CAGTTACG | -0.0217
77 | GTTACCAA | 0.362
78 | ACATAGCC | -0.0651
79 | CCTGTGAG | 0.133
80 | CACGGTTA | 0.372
81 | ATAGGGTA | 0.38
82 | CTGAGCCC | -0.179
83 | ACTATAGT | 0.197
84 | ATTAACGG | 0.0866
85 | GGTCAAGA | 0.242
86 | CTTACCAA | 0.0782
